Columns and labels:
Assay in all cases: log2 ratio of Biotin-Ahx-Ub-VS probe labelling (fragment/DMSO); higher = less target engagement (more negative = stronger competition), active = hit call of the paper (q ≤ 0.05, log2 ratio ≤ -1)
Settings in all cases: compound concentration: 200 uM; treatment time: 3 h
USP34 = USP34 (UniProt Q70CQ2)
Method in brief: (§1)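 Each value is an average log2 ratio of fragment to vehicle, tested by unpaired t-test. The underlying Spectronaut label-free quantities were global-median-normalised, and only proteins with ≥2 unique peptides were included. Triplicate HEK293T lysate samples (495 µg) were exposed to fragment at 200 µM or vehicle for 3 h, then to Biotin-Ahx-Ub-VS at 0.5 µM final for 1 h, before NeutrAvidin enrichment of labelled DUBs, LysC and trypsin digestion, and diaPASEF LC-MS/MS.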

USP36 = molecular target: T1, USP36 (UniProt Q9P275)
T1 sequence (whole entry): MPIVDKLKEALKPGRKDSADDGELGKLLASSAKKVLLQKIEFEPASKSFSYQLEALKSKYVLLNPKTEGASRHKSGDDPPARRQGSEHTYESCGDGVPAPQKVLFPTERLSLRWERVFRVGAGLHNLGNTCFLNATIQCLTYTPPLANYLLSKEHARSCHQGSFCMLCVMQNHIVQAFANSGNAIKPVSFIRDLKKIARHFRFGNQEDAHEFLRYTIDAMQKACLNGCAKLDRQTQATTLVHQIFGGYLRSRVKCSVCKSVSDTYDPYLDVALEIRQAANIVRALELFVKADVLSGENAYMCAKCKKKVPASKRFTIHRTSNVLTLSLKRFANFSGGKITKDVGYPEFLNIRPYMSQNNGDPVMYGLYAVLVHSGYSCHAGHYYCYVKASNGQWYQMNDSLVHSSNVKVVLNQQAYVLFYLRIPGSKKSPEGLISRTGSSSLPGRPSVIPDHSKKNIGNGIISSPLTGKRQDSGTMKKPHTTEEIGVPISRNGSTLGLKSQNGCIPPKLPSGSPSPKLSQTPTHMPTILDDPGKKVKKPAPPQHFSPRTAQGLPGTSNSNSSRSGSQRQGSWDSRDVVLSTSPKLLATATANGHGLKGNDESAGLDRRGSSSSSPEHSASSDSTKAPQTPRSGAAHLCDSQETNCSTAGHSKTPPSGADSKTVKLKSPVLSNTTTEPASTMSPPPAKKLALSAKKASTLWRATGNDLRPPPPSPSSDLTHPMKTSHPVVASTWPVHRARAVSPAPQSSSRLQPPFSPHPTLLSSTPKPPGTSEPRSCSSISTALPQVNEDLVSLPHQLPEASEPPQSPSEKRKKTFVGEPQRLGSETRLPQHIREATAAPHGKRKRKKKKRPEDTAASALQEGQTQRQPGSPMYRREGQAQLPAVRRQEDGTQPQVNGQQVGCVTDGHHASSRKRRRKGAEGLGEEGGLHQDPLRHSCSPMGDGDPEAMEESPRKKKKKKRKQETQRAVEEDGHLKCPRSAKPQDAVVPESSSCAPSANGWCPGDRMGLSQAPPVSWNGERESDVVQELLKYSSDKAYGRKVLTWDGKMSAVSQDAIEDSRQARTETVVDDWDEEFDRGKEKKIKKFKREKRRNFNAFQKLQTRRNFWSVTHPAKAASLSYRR
Method in brief: as §1

USP38 = molecular target: T2, USP38 (UniProt Q8NB14)
T2 sequence (whole entry): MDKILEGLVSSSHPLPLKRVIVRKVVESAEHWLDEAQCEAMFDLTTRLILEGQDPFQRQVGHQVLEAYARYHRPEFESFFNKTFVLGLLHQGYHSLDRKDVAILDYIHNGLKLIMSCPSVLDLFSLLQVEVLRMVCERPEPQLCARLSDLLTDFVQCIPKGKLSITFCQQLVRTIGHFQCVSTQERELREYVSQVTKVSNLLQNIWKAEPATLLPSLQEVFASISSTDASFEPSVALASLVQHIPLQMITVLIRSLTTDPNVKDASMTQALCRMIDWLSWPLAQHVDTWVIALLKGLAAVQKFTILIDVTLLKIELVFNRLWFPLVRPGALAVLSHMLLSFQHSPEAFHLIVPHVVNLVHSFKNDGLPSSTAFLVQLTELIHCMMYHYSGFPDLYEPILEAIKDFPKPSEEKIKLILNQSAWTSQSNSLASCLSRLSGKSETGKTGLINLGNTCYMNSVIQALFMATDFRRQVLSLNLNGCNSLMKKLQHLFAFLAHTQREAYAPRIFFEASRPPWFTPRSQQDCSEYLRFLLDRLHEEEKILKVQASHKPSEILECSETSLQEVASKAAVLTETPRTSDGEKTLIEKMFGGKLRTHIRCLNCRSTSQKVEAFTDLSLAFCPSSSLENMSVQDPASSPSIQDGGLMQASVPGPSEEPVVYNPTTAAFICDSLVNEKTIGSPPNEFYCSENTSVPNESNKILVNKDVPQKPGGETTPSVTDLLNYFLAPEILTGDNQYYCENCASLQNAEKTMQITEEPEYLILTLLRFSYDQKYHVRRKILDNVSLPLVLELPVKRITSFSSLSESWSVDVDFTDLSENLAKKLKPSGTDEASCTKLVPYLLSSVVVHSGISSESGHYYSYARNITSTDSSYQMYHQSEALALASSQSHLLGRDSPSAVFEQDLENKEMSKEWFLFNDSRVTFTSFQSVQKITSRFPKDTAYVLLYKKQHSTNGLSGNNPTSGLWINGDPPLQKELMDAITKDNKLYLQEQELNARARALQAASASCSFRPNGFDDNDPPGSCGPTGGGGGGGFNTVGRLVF
Method in brief: as §1

USP39 = molecular target: T3, USP39 (UniProt Q53GS9)
T3 sequence (whole entry): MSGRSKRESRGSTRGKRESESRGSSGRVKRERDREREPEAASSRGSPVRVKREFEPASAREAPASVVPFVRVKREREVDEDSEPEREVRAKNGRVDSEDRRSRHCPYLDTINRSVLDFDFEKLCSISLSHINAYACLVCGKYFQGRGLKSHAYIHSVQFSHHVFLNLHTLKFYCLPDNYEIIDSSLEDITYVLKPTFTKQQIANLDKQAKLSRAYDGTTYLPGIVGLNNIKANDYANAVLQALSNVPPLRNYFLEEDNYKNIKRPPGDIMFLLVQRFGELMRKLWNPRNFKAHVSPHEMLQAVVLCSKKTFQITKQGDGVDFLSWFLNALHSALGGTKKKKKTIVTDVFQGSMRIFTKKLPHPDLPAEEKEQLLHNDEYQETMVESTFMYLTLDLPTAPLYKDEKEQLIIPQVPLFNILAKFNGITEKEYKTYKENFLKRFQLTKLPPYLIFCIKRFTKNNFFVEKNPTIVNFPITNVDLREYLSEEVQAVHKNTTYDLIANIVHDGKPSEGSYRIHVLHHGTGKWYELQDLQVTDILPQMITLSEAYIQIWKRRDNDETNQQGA
Method in brief: as §1

USP4 = molecular target: T4, USP4 (UniProt Q13107)
T4 sequence (whole entry): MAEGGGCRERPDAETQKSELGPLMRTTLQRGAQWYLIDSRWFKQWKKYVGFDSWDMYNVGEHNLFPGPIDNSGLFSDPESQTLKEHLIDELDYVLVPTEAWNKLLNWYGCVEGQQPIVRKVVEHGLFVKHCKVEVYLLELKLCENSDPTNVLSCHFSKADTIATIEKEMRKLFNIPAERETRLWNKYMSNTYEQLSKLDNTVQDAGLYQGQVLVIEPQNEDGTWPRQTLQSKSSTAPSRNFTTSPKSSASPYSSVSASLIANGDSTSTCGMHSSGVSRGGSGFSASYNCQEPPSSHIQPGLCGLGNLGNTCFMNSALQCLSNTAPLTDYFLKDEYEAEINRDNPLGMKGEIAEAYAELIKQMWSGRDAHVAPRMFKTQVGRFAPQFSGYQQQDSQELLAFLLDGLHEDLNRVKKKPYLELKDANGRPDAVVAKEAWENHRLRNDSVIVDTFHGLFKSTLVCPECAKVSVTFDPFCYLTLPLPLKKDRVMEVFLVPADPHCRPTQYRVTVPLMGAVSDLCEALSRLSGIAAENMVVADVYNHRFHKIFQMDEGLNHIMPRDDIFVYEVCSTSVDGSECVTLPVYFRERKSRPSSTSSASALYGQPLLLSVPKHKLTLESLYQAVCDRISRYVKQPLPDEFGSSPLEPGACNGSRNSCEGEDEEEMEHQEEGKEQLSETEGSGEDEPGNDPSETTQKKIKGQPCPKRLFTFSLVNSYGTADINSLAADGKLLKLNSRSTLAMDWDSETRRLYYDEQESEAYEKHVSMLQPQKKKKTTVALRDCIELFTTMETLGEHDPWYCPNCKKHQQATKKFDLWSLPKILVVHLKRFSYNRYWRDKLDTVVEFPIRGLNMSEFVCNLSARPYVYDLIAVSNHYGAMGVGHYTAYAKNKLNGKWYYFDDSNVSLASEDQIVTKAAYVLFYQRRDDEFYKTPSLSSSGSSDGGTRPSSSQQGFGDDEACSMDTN
Method in brief: as §1

Measured: log2 ratio of Biotin-Ahx-Ub-VS probe labelling

Chain of USP34 (Q70CQ2 whole entry, the tested form may be a part): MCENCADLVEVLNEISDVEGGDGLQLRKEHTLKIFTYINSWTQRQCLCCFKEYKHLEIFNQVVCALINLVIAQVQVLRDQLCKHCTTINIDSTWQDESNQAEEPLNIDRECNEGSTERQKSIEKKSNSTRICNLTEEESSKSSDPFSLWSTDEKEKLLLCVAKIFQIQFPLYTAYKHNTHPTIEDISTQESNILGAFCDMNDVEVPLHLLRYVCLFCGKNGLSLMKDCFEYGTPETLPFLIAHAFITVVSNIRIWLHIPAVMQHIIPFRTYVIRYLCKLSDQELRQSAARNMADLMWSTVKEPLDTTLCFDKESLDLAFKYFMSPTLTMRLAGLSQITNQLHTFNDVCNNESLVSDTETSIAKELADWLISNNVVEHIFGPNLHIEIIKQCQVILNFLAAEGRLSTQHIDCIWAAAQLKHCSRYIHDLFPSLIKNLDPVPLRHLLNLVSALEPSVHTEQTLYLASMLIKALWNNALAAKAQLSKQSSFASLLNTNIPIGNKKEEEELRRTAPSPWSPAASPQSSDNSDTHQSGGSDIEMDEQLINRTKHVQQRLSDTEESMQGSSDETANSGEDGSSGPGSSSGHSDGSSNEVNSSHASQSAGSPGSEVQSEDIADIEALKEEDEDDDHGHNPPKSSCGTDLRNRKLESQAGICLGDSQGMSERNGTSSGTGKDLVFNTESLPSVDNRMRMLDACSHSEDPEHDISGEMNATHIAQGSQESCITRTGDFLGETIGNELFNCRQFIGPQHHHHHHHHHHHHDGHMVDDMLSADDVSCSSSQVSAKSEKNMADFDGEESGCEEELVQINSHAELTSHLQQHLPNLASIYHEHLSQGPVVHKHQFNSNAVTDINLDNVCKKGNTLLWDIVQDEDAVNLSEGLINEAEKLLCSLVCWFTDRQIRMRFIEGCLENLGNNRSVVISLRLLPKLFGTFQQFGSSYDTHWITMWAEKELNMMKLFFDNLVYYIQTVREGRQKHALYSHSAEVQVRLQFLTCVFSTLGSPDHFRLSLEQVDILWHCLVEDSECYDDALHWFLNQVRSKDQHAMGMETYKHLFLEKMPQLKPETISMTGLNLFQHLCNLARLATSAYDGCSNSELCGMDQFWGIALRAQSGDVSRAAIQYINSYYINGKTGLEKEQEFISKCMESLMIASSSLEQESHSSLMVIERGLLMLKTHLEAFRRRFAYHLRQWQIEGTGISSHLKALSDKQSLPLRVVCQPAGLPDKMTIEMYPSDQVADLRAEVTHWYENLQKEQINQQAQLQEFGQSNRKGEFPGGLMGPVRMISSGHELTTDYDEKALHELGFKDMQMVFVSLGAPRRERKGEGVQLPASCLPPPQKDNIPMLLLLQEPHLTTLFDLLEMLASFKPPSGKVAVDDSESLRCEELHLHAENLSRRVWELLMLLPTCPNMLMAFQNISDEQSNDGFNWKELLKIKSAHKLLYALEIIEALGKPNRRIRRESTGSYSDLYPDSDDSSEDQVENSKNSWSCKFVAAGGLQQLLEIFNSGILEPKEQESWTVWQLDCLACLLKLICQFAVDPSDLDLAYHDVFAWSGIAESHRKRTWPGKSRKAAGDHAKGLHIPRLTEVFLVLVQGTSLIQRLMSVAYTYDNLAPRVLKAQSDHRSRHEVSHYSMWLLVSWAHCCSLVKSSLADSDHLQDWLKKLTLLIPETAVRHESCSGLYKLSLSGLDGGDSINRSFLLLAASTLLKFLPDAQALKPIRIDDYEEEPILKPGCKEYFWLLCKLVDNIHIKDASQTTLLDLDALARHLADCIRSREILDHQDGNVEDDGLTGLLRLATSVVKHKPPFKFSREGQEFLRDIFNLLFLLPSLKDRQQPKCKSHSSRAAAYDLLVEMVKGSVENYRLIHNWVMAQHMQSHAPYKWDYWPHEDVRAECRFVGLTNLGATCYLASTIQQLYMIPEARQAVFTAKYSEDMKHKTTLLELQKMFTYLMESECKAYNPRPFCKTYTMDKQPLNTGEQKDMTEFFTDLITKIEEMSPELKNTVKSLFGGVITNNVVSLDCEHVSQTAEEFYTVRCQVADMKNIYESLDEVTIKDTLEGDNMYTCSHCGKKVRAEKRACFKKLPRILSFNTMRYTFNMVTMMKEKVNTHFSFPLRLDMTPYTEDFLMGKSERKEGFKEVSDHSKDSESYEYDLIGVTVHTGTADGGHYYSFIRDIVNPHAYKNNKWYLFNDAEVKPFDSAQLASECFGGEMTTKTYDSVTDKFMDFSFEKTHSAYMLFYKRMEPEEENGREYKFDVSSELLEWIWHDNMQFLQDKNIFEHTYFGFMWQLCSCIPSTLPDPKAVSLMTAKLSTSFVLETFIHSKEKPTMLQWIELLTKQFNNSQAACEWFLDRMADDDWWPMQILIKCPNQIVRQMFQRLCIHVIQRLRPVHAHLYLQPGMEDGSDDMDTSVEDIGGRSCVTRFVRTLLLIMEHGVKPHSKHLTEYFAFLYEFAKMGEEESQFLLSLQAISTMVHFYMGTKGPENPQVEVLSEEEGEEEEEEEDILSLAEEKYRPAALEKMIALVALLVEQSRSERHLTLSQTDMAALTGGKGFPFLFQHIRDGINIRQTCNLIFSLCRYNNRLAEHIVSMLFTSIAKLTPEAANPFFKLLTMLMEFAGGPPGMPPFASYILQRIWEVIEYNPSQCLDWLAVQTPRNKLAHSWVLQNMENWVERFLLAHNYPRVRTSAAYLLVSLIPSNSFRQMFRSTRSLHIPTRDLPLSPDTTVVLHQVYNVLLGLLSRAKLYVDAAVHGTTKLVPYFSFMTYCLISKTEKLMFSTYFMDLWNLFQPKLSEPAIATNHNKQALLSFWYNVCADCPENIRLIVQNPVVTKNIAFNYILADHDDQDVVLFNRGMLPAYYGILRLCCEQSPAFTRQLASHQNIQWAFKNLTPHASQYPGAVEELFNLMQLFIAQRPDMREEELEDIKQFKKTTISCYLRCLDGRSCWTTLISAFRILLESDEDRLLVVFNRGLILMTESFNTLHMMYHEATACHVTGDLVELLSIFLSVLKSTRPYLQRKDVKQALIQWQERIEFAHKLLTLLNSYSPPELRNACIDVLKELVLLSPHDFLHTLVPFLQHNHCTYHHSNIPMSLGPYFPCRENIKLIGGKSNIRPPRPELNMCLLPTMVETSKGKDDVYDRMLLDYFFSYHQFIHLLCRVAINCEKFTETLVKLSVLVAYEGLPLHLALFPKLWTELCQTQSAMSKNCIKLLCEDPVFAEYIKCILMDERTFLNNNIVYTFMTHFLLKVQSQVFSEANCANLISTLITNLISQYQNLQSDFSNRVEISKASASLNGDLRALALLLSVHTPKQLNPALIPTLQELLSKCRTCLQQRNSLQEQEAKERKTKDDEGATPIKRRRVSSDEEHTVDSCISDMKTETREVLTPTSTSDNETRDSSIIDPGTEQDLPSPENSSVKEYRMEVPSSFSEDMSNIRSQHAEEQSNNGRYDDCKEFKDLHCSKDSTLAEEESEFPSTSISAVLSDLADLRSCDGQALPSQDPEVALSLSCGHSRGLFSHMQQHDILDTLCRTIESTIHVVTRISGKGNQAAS

Cc1n[nH]c(=O)c2c(NC(=O)CCl)oc(C)c12
inactive: USP34 -0.107 | USP36 0.103 | USP38 0.0131 | USP39 0.082 | USP4 0.0593
